# According to the supplement of paper PMC6555819:
# Tested on: VDR:RXRa (NR concentration 270 nM, RXRa partner concentration 90 nM)
# Assay: PBM binding z-score (relative to random genomic background probes); higher = stronger binding; sequences stand for … in GC…GCGATTGACAGCGTAGAATGAAGG
# Method: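 Protein-binding microarray (Agilent 4x180K custom design, double-stranded 60-nt probes: 5' GC cap, 34-nt variable region, 24-nt constant primer region; full probe sequence given). Purified or IVT nuclear receptor:RXRα heterodimers (3:1 NR:RXRα, mostly 270:90 nM) or homodimers were incubated for 1 h in PBS with 2% milk and no ligand, then detected with Alexa488 antibodies. Fluorescence from o1-orientation probes (~5 replicates averaged) was converted to z-scores against 500 random hg19 background probes. Variable regions are seed direct-repeat (DR0–DR5) sites, all their single-nucleotide variants and half-site ablations.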
row,Sequence,PBM binding z-score
1,GCTATTAGTTGAAAGGGGAACCGAATGATTCTCG,-0.142
2,TCTTGTAGATCAAAAGAGGTTAAGAAAGTGCGCT,1.72
3,ACACGGAGGACAAAGGTCAGAGCTACGCCAGTGA,3.46
4,AATACAGGGCCACTAGGCCAGAGTAGGTACGAAT,-0.225
5,CCAGACAGGTGAGAAGGTCACTCAGCCTCGATTA,2.66
6,CGAAATAGGTCATTGACAGGACAGTGAATAGTAA,3.26
7,TGAATGAGGTTATAAGATCGGGGAACGTTGCAAA,0.904
8,TAGCCTAGGTCATGGGCCAGTACACCACGCGAAC,2.38
9,CGAACTAGGTCATTCAGGACAGTGAATACATTGA,4.46
10,TCTTGGAGATCAACAGGAGGTTAAGAAAGATCGA,0.539
11,CCTATTAGTTGACCATAAGGGCAACCGCAGCTCG,0.982
12,AATACAGGGTCATCATAGGCCAGAGTACGCACAG,5.14
13,TCAGACAGTTGAAGGTAACTCAGGTACGCAGTCG,1.03
14,TTACCAAGGTAAAGGTCGTTGATCCCTCTGTAGA,2.34
15,CGTCAAAGTTCAAAGTAACGTAACAGAAAGCAGC,4.09
16,CCTTACGGGTCCAGGTTATAGCACGGGTGGTACG,-0.152
17,TCTTGTAGATCAATAGAGGTTAAAAAAGTGCGCT,1.94
18,TAGCCGAGGTCATGCGGGCCAGTATAGTGTCGGC,5.82
19,CCTACTTGGCCAAGGTCATTGATCAGTCAAAGCA,3.78
20,CCTACTGGGCCAAAAAGCTCATTGATGCCGATAA,-0.648

row,Sequence,PBM binding z-score
1,TTACCAAGGTGAGCTGAGTTCGTTGATCCAACTC,4.86
2,CAAACTAGGTCACGGAAGGTCAAAGTCGAATGAC,6.69
3,GCTGCTAGGTCCGGTTGGTCAGCTAACGGGTACG,-0.965
4,CGTCCAAGGTCAGAGAGGACAGTGAATGCCGAGT,5.85
5,ATCGAAAGGTCGAGCTGAGTATAGAGAAAGGGAA,2.53
6,CGTCAAAGTTCAAGGTAACGTAGCAGAAAGCAGC,3.6
7,ATCTCTAGCTAACAAGTTCAGTGAAAGAGAGGAC,1.64
8,ACTGGCAGGCCAAGTTTGGGTCACTCAAACAAAG,0.456
9,GCTATTAGTTGAAAGGGCTACCGAATGATTCTCG,-0.406
10,TGAATGAGATTATAAGATCAGGGAACGTTGCAAA,-0.491
11,GCGACTGGGGCAAAGCAGATTACCATAAGGTTGG,-0.591
12,TCGAGTCGGTTAGTCGGGGCATTCAGCCAACATA,0.217
13,CGTCCCAGGTCAGAGAGGTCAGTGAATGCCGAGT,6.8
14,CCTATTTGGTCAAGGTCACACACGCTATAGGTAC,4.18
15,ATCTCTAGGTAGAGTTCAGTGAAAGATCGATAGA,2.38
16,GCAGACAGGTGCAACGCAGGTAACTCAGGGTGGC,-0.467
17,ATATGTAGGTTAAGGGTCTTTCAGGTTGGTTCGC,1.79
18,TCATATAGTTAATACAGGTGAAAGTCGGCATCTA,1.26
19,CCTCGGAGGACAGAACGTCAGAGCTGTCCGCTTT,-0.754
20,ATATGTAGGTTAAGGGTTATTCAGGTTGGTTCGC,3.27
